In ChEMBL document CHEMBL1961873, “Compounds: GSK PKIS; Assays: Nanosyn kinase panel” (2012) one finds inhibition data, which are given here for 31 molecules.

“And” between values parts separate entries of the source, which are not always exact repeats. Equal entries are not always repeated.

Proto-oncogene tyrosine-protein kinase receptor Ret (Homo sapiens), P07949 [V804L], sequence (P07949 whole entry V804L): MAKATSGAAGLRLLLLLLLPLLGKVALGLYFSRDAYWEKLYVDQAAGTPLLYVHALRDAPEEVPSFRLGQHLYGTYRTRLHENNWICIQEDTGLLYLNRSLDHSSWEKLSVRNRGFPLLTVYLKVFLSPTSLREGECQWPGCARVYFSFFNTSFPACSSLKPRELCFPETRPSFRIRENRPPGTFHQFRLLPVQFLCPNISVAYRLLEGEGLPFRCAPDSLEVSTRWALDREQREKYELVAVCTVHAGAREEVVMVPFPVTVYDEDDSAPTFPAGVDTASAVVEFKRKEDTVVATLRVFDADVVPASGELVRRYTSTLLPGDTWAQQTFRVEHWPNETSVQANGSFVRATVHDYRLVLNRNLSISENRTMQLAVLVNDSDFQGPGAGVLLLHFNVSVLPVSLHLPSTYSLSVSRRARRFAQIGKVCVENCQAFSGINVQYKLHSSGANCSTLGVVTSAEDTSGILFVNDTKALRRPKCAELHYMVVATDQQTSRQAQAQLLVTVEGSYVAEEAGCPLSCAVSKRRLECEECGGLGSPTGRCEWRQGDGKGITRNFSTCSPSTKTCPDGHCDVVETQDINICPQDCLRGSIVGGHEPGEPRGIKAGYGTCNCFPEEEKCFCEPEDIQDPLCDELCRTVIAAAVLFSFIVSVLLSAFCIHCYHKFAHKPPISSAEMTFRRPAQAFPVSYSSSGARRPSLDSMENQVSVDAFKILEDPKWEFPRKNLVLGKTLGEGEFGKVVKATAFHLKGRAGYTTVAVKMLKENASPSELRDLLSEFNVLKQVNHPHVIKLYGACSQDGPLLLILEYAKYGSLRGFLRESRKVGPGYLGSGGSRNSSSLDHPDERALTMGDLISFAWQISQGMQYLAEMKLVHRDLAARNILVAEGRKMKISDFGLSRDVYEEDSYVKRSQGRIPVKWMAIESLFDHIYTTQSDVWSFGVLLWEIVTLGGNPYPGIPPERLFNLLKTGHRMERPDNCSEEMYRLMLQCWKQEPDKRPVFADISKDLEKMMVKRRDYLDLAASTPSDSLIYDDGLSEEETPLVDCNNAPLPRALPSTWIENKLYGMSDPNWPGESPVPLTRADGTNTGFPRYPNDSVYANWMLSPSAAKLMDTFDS

The assay has as its system Proto-oncogene tyrosine-protein kinase receptor Ret (Homo sapiens), P07949 [V804L]. The following applies: at 0.1 µM.
In the case of `Cc1cc(O)cc(C)c1/C=C/c1cncc(C(=O)OC(C)(C)C)c1`, the inhibition (in general, the change of the read-out against control, counted positive when it falls) came to 3.42%.

In turn, `CS(=O)(=O)Nc1ccc(-c2ccc3c(NC(=O)C4CC4)n[nH]c3c2)cc1` gave an inhibition of 4.24%.

The molecule `COc1cc2c(cc1Nc1nc(Nc3cccc(F)c3C(N)=O)c3cc[nH]c3n1)N(C(=O)CN1CCN(C(C)C)CC1)CC2` had an inhibition of 1.85%.

`COC(=O)Nc1nc2cc(Oc3ccc(NC(=O)Nc4ccccc4)cc3)ccc2[nH]1`: the inhibition was 8.3%.

`COc1ccccc1-c1cc(/C=C2\C(=O)Nc3ncc(Br)cc32)cc(Br)c1O` registered an inhibition of 9.25%.

Consider `O=C(Nc1n[nH]c2nnc(-c3cccnc3)cc12)C1CC1`, for which the inhibition amounted to 0.89%.

Turning to `CCOc1ccc2c(-c3ccnc(Nc4cc(OC)cc(C(F)(F)F)c4)n3)cnn2n1`, the inhibition is 1.94%.

As for `O=C(O[C@H]1CN[C@H](C#Cc2cc3ncnc(Nc4ccc(OCc5cccc(F)c5)c(Cl)c4)c3s2)C1)N1CCOCC1`, the inhibition is 2.92%.

For the molecule `CC1=C(C(=O)Nc2ccc3[nH]ncc3c2)C(c2ccc(F)cc2)N=C(c2ccc(C(F)(F)F)nc2)N1` (stereo unspecified), the inhibition is 5.19%.

For the molecule `Nc1nccc(-c2c(-c3ccc(F)cc3)ncn2C2CCNCC2)n1`, the inhibition was 0.39% and 2.71%.

The molecule `COc1c(C(N)=O)cc(-c2ccc(Cl)cc2)cc1-c1ccc(S(N)(=O)=O)cc1` came in with an inhibition of 6.61%.

Molecule `CCS(=O)(=O)c1ccc(OC)c(Nc2ncc(-c3cccc(F)c3)o2)c1` yielded an inhibition of 7.78%.

With `Cc1c2ccc(N(C)c3ccnc(Nc4cccc(S(N)(=O)=O)c4)n3)cc2nn1C`, the inhibition came to 10.1%.

As to `CN(C)CCNC(=O)Nc1ccc(N(C)c2ccnc(Nc3ccc(CS(C)(=O)=O)cc3)n2)cc1`, the inhibition was 4.98%.

As for `COc1ccc2ncn(-c3cc(O[C@H](C)c4ccccc4C(F)(F)F)c(C(N)=O)s3)c2c1`, the inhibition stood at 3.57%.

Turning to `Cc1nnc(-c2cccc(-c3ccc(C(=O)NCC4CC4)cc3)c2)o1`, the inhibition amounted to 4.63%.

`CS(=O)(=O)Nc1ccc(-c2cc(-c3ccccc3)cc(C(N)=O)c2N)cc1` returned an inhibition of 2.01%.

`CN1CCC(n2cnc(-c3ccc(F)cc3)c2-c2ccnc(NCCO)n2)CC1` gave an inhibition of 4.71%.

For the molecule `COC(=O)Nc1nc2ccc(Oc3ccc(NC(=O)Nc4cc(C(F)(F)F)ccc4F)cc3)cc2s1`, the inhibition came to 67.3%.

In turn, `COc1ccc(Nc2ncc(-c3ccccc3)o2)cc1OC` displayed an inhibition of 4.53%.

Take `OCCCNc1nccc(-c2c(-c3ccc(F)cc3)nn3cc(C(F)(F)F)ccc23)n1`: the inhibition was 1.59%.

In the case of `Fc1cccc(COc2ccc(Nc3ncncc3C#Cc3ccccc3)cc2Cl)c1`, the inhibition came out at 5.31%.

`CS(=O)(=O)CCNCc1ccc(-c2ccc3ncnc(Nc4ccc(OCc5cccc(C(F)(F)F)c5)cc4)c3c2)o1`: the inhibition was determined as 3.51%.

Molecule `CS(=O)(=O)CCNCc1ccoc1-c1ccc2ncnc(Nc3ccc(OCc4ccccc4)cc3)c2c1` showed an inhibition of 8.41%.

The molecule `N#Cc1cccc(Nc2ncc(-c3ccccc3)o2)c1` came in with an inhibition of 0.71%.

Consider `N#Cc1ccc2c(-c3ccnc(NC4CC4)n3)c(-c3ccc(F)cc3)nn2c1`, for which the inhibition turned out to be 3.66%.

Turning to `Cc1ccc(-c2cc3c(NC(=O)C4CC4)ncnc3o2)cc1`, the inhibition came to 6.9%.

With `NS(=O)(=O)c1cccc(N/C=C2\C(=O)Nc3ccccc32)c1`, the inhibition stood at 11%.

Turning to `O=C(O[C@H]1CN[C@H](C#Cc2cc3ncnc(Nc4ccc5c(cnn5Cc5ccccc5)c4)c3s2)C1)N1CCOCC1`, the inhibition was determined as 2.83%.

`Cc1cc(O)cc(C)c1/C=C/c1cncc(C(N)=O)c1` came in with an inhibition of 0.84%.

With `CS(=O)(=O)CCNCc1ccc(-c2ccc3ncnc(Nc4ccc(OCc5ccccc5)cc4)c3c2)o1`, the inhibition was determined as 3.01%.
